From the supplement of paper PMC10515830
Where a name gives a salt, the structure may show the parent alone.

These compounds were tested on Danio rerio larvae (5 dpf) (assay: difference in excitability vs DMSO (percentage points); higher = more excitable than DMSO). Details: 10 µM; exposure time 6 h.
Method in brief: (§1)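 Wild-type zebrafish larvae at 5 dpf were kept in 96-well plates and exposed for 6 h to 100 µL egg water holding library compound at a final concentration of 10 µM. From 3 h into exposure, the plates were held at 28.5 ℃ and photographed every 6 s through a 3-h programme of moving lines and 100 ms, 400Hz tones. Each behaviour was scored by Z-LaP Tracker, a DeepLabCut model, and averaged over 48 larvae per compound. Every value gives the compound mean minus the vehicle control mean, in percentage points.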

Row | Structure (SMILES) | difference in excitability
1 | CNCC[C@H](Oc1cccc2ccccc12)c1cccs1 [(S)-Duloxetine (hydrochloride)] | 4.76
2 | NC(=O)Cc1cccc(C(=O)c2ccccc2)c1N [Nepafenac] | 9.24
3 | CN(C)[C@@H]1C(O)=C(C(N)=O)C(=O)[C@@]2(O)C(O)=C3C(=O)c4c(O)cccc4[C@@](C)(O)[C@H]3[C@H](O)[C@@H]12 [Oxytetracycline] | -1.74
4 | Oc1c(Cl)cc(Cl)c(Cl)c1Cc1c(O)c(Cl)cc(Cl)c1Cl [Hexachlorophene] | 8.13
5 | Nc1nc(Cl)nc2c1ncn2[C@H]1C[C@H](O)[C@@H](CO)O1 [Cladribine] | -6.72
6 | Cc1cc(C2CCCCC2)n(O)c(=O)c1 [Ciclopirox] | 3.8
7 | O=C(O)c1cc(/N=N/c2ccc(S(=O)(=O)Nc3ccccn3)cc2)ccc1O [Sulfasalazine] | 11.1
8 | CC(C)(C)c1nc(-c2cccc(NS(=O)(=O)c3c(F)cccc3F)c2F)c(-c2ccnc(N)n2)s1 [Dabrafenib] | 1.22
9 | CN(C/C=C/C#CC(C)(C)C)Cc1cccc2ccccc12 [Terbinafine (hydrochloride)] | 7.35
10 | NNC(=O)c1ccncc1 [Isoniazid] | 6.63

Each compound was assayed on Danio rerio larvae (5 dpf) (assay: difference in startle response vs DMSO (percentage points); higher = stronger startle than DMSO). Details: 10 µM; exposure time 6 h.
Method in brief: as §1

Row | Structure (SMILES) | difference in startle response
11 | COc1c(C)c2c(c(O)c1C/C=C(\C)CCC(=O)O)C(=O)OC2 [Mycophenolic Acid] | 4.16
12 | CCCc1nc(C(C)(C)O)c(C(=O)OCc2oc(=O)oc2C)n1Cc1ccc(-c2ccccc2-c2nnn[nH]2)cc1 [Olmesartan Medoxomil] | -2.51
13 | Cc1ccc(N(CC2=NCCN2)c2cccc(O)c2)cc1 [Phentolamine (mesylate)] | 0.261
14 | CNCCCC12CCC(c3ccccc31)c1ccccc12 [Maprotiline (hydrochloride)] | 5.37
15 | CC=CC(=O)N(CC)c1ccccc1C [Crotamiton] | 3.97
16 | CCCCN1C[C@H](O)[C@@H](O)[C@H](O)[C@H]1CO [N-Butyldeoxynojirimycin (hydrochloride)] | 4.45
17 | CCCCC(C)(O)C/C=C/[C@H]1[C@H](O)CC(=O)[C@@H]1CCCCCCC(=O)OC (mixture of isomers) [Misoprostol] | 0.222
18 | CCCCc1ncc(/C=C(\Cc2cccs2)C(=O)O)n1Cc1ccc(C(=O)O)cc1 [Eprosartan (mesylate)] | -7.77
19 | CC(=O)OCC(=O)[C@@]12OC3(CCCC3)O[C@@H]1C[C@H]1[C@@H]3CCC4=CC(=O)C=C[C@]4(C)[C@@]3(F)[C@@H](O)C[C@@]12C [Amcinonide] | 5.38
20 | CN1C(=O)CC(C)(c2ccccc2)C1=O (centres undefined) [Methsuximide] | 8.76
21 | CC[C@H](Nc1ncnc2[nH]cnc12)c1nc2cccc(F)c2c(=O)n1-c1ccccc1 | 1.19
22 | CN(C)CCCN1c2ccccc2Sc2ccc(Cl)cc21 [Chlorpromazine (hydrochloride)] | -0.58
23 | Clc1ccc2c(c1)C(N1CCNCC1)=Nc1ccccc1O2 [Amoxapine] | -0.987
24 | C=C1CC[C@H](O)C/C1=C/C=C1\CCC[C@]2(C)[C@@H]([C@H](C)/C=C/[C@H](C)C(C)C)CC[C@@H]12 [Vitamin D2] | -5.12
25 | Cc1cc2nc3c(=O)[nH]c(=O)nc-3n(C[C@H](O)[C@H](O)[C@H](O)COP(=O)(O)O)c2cc1C [Riboflavin 5'-monophosphate (sodium salt hydrate)] | -0.41
26 | CNS(=O)(=O)CCc1ccc2[nH]cc(C3CCN(C)CC3)c2c1 [Naratriptan (hydrochloride)] | 2.03
27 | Cc1ccc(/C(=C\CN2CCCC2)c2cccc(/C=C/C(=O)O)n2)cc1 [Acrivastine] | -0.645
28 | COC(=O)C1=C(C)NC(C)=C(C(=O)OCCN(C)Cc2ccccc2)C1c1cccc([N+](=O)[O-])c1 (centres undefined) [Nicardipine (hydrochloride)] | -1.35
29 | C[C@H](CS)C(=O)N1CCC[C@H]1C(=O)O [Captopril] | -4.09
30 | NCCNCCNCCN [Trientine (hydrochloride)] | -0.163

Row | Structure (SMILES) | difference in startle response
31 | COc1ccc2c(O[C@@H]3C[C@H]4C(=O)N[C@]5(C(=O)NS(=O)(=O)C6CC6)C[C@H]5/C=C\CCCCN(C)C(=O)[C@@H]4C3)cc(-c3nc(C(C)C)cs3)nc2c1C [Simeprevir (sodium salt)] | -3.43
32 | C[C@H](N[C@@H](CCc1ccccc1)C(=O)O)C(=O)N1CCC[C@H]1C(=O)O [Enalaprilat (hydrate)] | -2.87
33 | Cc1nnc(SCC2=C(C(=O)O)N3C(=O)[C@@H](NC(=O)Cn4cnnn4)[C@H]3SC2)s1 [Cefazolin (sodium salt)] | -2.79
34 | O=C(O)C1(C(=O)O)CCC1.[NH2-].[NH2-].[Pt+2] [Carboplatin] | -1.15
35 | C[N+](C)(C)CCOC(N)=O [Carbamoylcholine (chloride)] | 2.73
36 | C[C@]12CCC(=O)C=C1CC[C@@H]1[C@@H]2[C@@H](O)C[C@@]2(C)[C@H]1CC[C@]2(O)C(=O)CO [Hydrocortisone] | 0.52
37 | COC(=O)N[C@H](C(=O)N1CCC[C@H]1c1ncc(-c2ccc(-c3ccc(-c4cnc([C@@H]5CCCN5C(=O)[C@@H](NC(=O)OC)C(C)C)[nH]4)cc3)cc2)[nH]1)C(C)C [Daclatasvir] | 2.15
38 | CC(C)(C)NC(=O)[C@H]1CC[C@H]2[C@@H]3CC[C@H]4NC(=O)C=C[C@]4(C)[C@H]3CC[C@]12C [Finasteride] | 3.35
39 | CO[C@H]1C[C@@H]2CC[C@@H](C)[C@@](O)(O2)C(=O)C(=O)N2CCCC[C@H]2C(=O)O[C@H]([C@H](C)C[C@@H]2CC[C@@H](OCCO)[C@H](OC)C2)CC(=O)[C@H](C)/C=C(\C)[C@@H](O)[C@@H](OC)C(=O)[C@H](C)C[C@H](C)/C=C/C=C/C=C/1C [Everolimus] | 1.06
40 | CNCC[C@H](Oc1cccc2ccccc12)c1cccs1 [(S)-Duloxetine (hydrochloride)] | -1.86
41 | NC(=O)Cc1cccc(C(=O)c2ccccc2)c1N [Nepafenac] | 1.72
42 | CN(C)[C@@H]1C(O)=C(C(N)=O)C(=O)[C@@]2(O)C(O)=C3C(=O)c4c(O)cccc4[C@@](C)(O)[C@H]3[C@H](O)[C@@H]12 [Oxytetracycline] | -1.21
43 | Oc1c(Cl)cc(Cl)c(Cl)c1Cc1c(O)c(Cl)cc(Cl)c1Cl [Hexachlorophene] | -9.45
44 | Nc1nc(Cl)nc2c1ncn2[C@H]1C[C@H](O)[C@@H](CO)O1 [Cladribine] | -0.563
45 | Cc1cc(C2CCCCC2)n(O)c(=O)c1 [Ciclopirox] | -2.37
46 | O=C(O)c1cc(/N=N/c2ccc(S(=O)(=O)Nc3ccccn3)cc2)ccc1O [Sulfasalazine] | 2.87
47 | CC(C)(C)c1nc(-c2cccc(NS(=O)(=O)c3c(F)cccc3F)c2F)c(-c2ccnc(N)n2)s1 [Dabrafenib] | 0.607
48 | CN(C/C=C/C#CC(C)(C)C)Cc1cccc2ccccc12 [Terbinafine (hydrochloride)] | 0.627
49 | NNC(=O)c1ccncc1 [Isoniazid] | 4.93
